Measured values as given in PubChem BioAssay (NCI).
This is part of a sample that, as a whole, favours compounds with a hit. Of some 83,000 tested, about 20% had one in any assay.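 48-hour exposure, single concentration, 96-well plates; percent growth endpoint where 0 means no net growth. Active: below 10.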 Values without a mark were called inactive. The source made the active and inactive calls.

These compounds were tested on HCC-2998 colon (assay: NCI-60 one-dose screen, 48 h (100 = growth as untreated, 0 = no growth, -100 = all killed)). Details: 10 µM unless noted.
Experimental: Growth inhibition of the HCC-2998 human tumor cell line is measured as a screen for anti-cancer activity. Cells are grown in 96 well plates and exposed to the test compound for 48 hours. Compounds are tested at a single concentration, which is 10^-5 M for most compounds. The reported endpoint is percent growth (GI% or GIPRCNT), where numbers from 0 - 100% represent growth inhibition, and numbers from -100% - 0 represent cell death. For example, a value of 40 represents 60% growth inhibition. A value of 0 means no net growth occurred over the course of the experiment. A value of -40 indicates 40% of cells at the beginning of the experiment died by the end of the experiment. A value of -100 means all cells are dead at the end of the experiment.
NCI-60 Human Tumor Cell Lines Screen was performed using the standard one-dose NCI protocol, which is described in more detail at https://dtp.cancer.gov/discovery_development/nci-60/default.htm.
Compounds with GIPRCNT values below 10 were considered active. Activity score was based on GIPRCNT using the following formula: […]
Score is 0 for GIPRCNT values of 100 or above, 50 for GIPRCNT values of 0, and 100 for GIPRCNT values of -100.
Compound CCCCCCC(O)(c1ccc(F)cc1)C(CN1CCOCC1)c1ccccc1 (stereo not given) has a growth of 23.3%.
In the case of CC1(O)COCCCCOc2c(CN)cccc2NC(=O)c2nc(cnc2N)-c2ccc(cc2)S(=O)(=O)C(C)(C)C1 (stereo not given), the growth is reported as -1.91% (active).
In the case of COc1ccc(C(=O)C2CC2c2ccc(Cl)cc2)cc1 (stereo not given), the growth is reported as 98.8%.
In the case of Cn1c(C(=O)c2cccc3ccccc23)nc2ccccc21, the growth is reported as 6.79% (active).
Work on CN(C)/C=C1\SC(=Nc2ccc(Cl)cc2)NC1=O yielded a growth of 104%.
With CNC(=O)c1cc(Oc2ccc(CC(=O)Nc3cc(C(C)(C)C)cn3C)cc2)ccn1 the growth was 103%.
Compound O=C(COc1cc(O)c2c(=O)cc(-c3ccccc3)oc2c1)Nc1ccccc1 has a growth of 99.7%.
CC(C)(C)c1ccc(C2CC(=O)C3=C(C2)Nc2ccccc2N(C(=O)c2ccccc2Cl)C3c2ccc(F)cc2)cc1 (stereo not given) was tested, and the growth was -21.2% (active).
Work on COc1ccc(Cn2c(Br)c3c(c2Br)-c2nc(N)sc2CC3)cc1 yielded a growth of 66.9%.
O=C(/C=C/c1ccccn1)c1ccc(OCc2nnc(-c3ccc(Cl)cc3)o2)cc1 showed a growth of 28%.
In the case of COc1ccc(/C=C2/SC(=O)N(CC(=O)N3CCN(c4cc5c(cc4F)c(=O)c(C(=O)O)cn5C4CC4)CC3)C2=O)cc1, the growth is reported as 105%.
COc1cc(/C=C/C(=O)N2c3ccccc3CC2C)c(OC)c2c1OCO2 (stereo not given) showed a growth of 100%.
Cc1ccc(N=NC2C(=O)N(c3ccc(Cl)cc3)N(c3ccc(Cl)cc3)C2=O)cc1 showed a growth of 109%.
For Brc1ccc(Nc2nc3ccccc3nc2Nc2ccc(Br)cc2)cc1, the growth was -56.5% (active).
For Cc1ccc(NCCNCC(O)CO)c2c(=O)c3ccccc3sc12 (stereo not given), the growth was -75.1% (active).
Work on COc1ccc2occ(C3=C(c4c[nH]c5ccccc45)C(=O)NC3=O)c2c1 yielded a growth of 74.5%.
With C[n+]1c2ccccc2nc2ccc(NCCO)cc21 the growth was 116%.
Work on O=C1c2ccc3c4c(ccc(c24)C(=O)N1CCCCO)C(=O)N(CCCCO)C3=O yielded a growth of 97.2%.
In the case of CCCCC1COc2cccc3c2N1C=C/C3=C\C(=O)N(C)c1ccccc1 (stereo not given), the growth is reported as 71.1%.
For O=C(O)c1cn(C2CC2)c2cc(N3CCN(C(=O)C[n+]4ccccc4)CC3)c(F)cc2c1=O, the growth was 106%.
Work on O=C(/C=C/c1ccc(Cl)cc1)c1ccc(Nc2nc(NCCO)nc(Nc3ccc(Cl)cc3)n2)cc1 yielded a growth of 20.2%.
With O=S(=O)(Nc1ncccn1)c1ccc(NC2Nc3nc4ccccc4nc3S2)cc1 (stereo not given) the growth was 108%.
With Nc1nc(Nc2cccc(F)c2)nc2ccccc12 the growth was -59.9% (active).
O=C(/C=C/c1ccc(C(F)(F)F)cc1)c1ccc(Nc2nc(NCCO)nc(N3CCOCC3)n2)cc1 showed a growth of 63.9%.
Compound C1CCN(c2nc(N3CCCCC3)nc(N3CCOCC3)n2)CC1 has a growth of 90.7%.
Compound O=C(CN1C(=O)/C(=C\c2ccc(Cl)cc2)SC1=S)Nc1ncc(Cc2ccc(Cl)cc2)s1 has a growth of 106%.
For O=C(N/N=C/c1ccccc1Cl)C(=O)Nc1cccc(C(F)(F)F)c1, the growth was 96.6%.
Compound CC1(C)CC2(C)OC2C2(C1)N=NC(=Nc1ccccc1)O2 (stereo not given) has a growth of 102%.
With COc1cc(NC(=O)CCSc2nc3ccccc3c(=O)n2Cc2ccccc2)cc(OC)c1OC the growth was 99.6%.
For COc1ccc2oc(=O)cc(Cn3cc(Cn4cnc5c4c(=O)n(C)c(=O)n5C)nn3)c2c1, the growth was 95.9%.
Work on CC(C)C[C@H](C(=O)N[C@H](C(N)=O)C(C)C)N1CC=CCN(OCc2ccccc2)S1(=O)=O yielded a growth of 108% [2.5 µM].
CCN1C(=O)N(CC)C2C1NN=c1s/c(=C3\C(=O)N(CC(C)(C)C)c4ccccc43)c(=O)n12 (stereo not given) gave a growth of 26.7%.
With O=C(N=Nc1c(O)[nH]c2ccccc12)c1oc2ccccc2c1CN1CCN(c2ccccc2)CC1 the growth was 33.6%.
For COC(=O)c1c2c(c(C)[n+]([O-])c1C)C(=O)C(NCc1ccc(F)c(F)c1)=CC2=O, the growth was 9.25% (active).
Compound O=Cc1c(OCc2cnnn2CC(=O)Nc2ccc(Cl)cc2)ccc2ccccc12 has a growth of 111%.
Work on COc1cc(/C=C2\CN(C)C/C(=C\c3cc(CN4CCCC4)c(O)c(OC)c3)C2=O)cc(CN2CCCC2)c1O yielded a growth of 96%.
For COc1cc(/C=C/C(=O)c2ccc(Nc3nc(NCCO)nc(N4CCOCC4)n3)cc2)cc(OC)c1OC, the growth was 20%.
O=C(NC1CCN(Cc2ccccc2)CC1)c1cc(C(=O)NC2CCN(Cc3ccccc3)CC2)cc(C(=O)NC2CCN(Cc3ccccc3)CC2)c1 was tested, and the growth was 107%.
With O=c1oc2ccc(Br)cc2c(=O)n1-c1ccc(I)cc1F the growth was 18.3%.
COc1cccc(C2=NN3C(C2)c2ccccc2OC3c2ccc(/C=C3\SC(=O)NC3=O)cc2)c1 (stereo not given) showed a growth of 106%.
